D2 ag-1 = human D2 receptor agonism in beta-arrestin assay; activation, % (concentration not given with the values); DiscoveRx PathHunter D2 beta-arrestin, luminescence, 90 min; 100% = 57 uM dopamine signal; AID 624465; P14416; 360,000 compounds, 0.084% hits; in the data active = activation above about 40%
Target sequence (P14416 whole entry, looked up): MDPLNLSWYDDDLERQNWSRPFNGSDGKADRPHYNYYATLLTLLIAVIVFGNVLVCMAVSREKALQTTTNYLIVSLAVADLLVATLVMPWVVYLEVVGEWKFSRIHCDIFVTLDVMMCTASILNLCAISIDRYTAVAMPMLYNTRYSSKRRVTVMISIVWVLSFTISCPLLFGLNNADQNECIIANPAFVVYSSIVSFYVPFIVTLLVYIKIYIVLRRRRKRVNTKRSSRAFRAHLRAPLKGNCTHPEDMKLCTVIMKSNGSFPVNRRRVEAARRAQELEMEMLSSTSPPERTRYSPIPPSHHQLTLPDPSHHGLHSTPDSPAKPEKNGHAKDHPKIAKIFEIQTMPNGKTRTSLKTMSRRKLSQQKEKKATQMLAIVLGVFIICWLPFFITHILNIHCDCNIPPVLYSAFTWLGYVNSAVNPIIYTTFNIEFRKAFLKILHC
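Agonist mode: compounds alone added to overnight-plated D2 PathHunter cells for 90 min at 37 C, with 57 uM final dopamine (EC100) defining full response. Beta-arrestin recruitment detected by chemiluminescent reagent, read after 1 h at ambient temperature.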
D2 PAM-1 = positive allosteric modulators of human D2 dopamine receptor | P14416 | HEK293 T-REx D2, calcium flux, EC20 dopamine potentiation | potentiation, % at 10 µM | 340,000 compounds, 0.34% hits;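 active = potentiation over 3 SD above the plate norm, cut at about 30% in these data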
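Tetracycline-induced Hek293 Trex D2 cells, force-coupled to calcium, loaded with no-wash calcium dye. Compound added with 180 s kinetic read for agonism, then EC20 dopamine and a further 180 s read for potentiation.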
D2 antag = antagonizes the human D2 dopamine receptor; P14416; HEK293 TREx D2 cells, calcium flux, dopamine EC80; inhibition, % at 10 µM; 340,000 compounds, 2% hits; in the data active = inhibition above about 30%; inactive = below that, where a call was filed
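Antagonism is scored as inhibition of an EC80 dopamine-evoked calcium signal in a force-coupled, tetracycline-inducible HEK293 T-REx D2 line, with compound present 180 s before agonist.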
D2 PAM-2 = positive allosteric modulators of human D2 dopamine receptor. DiscoveRx D2 beta-arrestin cells, luminescence, 90 min; 100% = 57 uM dopamine signal. AID 624464. 360,000 compounds, 0.23% hits. potentiation, % (no concentration beside the values). P14416; in the data active = potentiation above about 50%
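PathHunter D2 cells, attached overnight at 37 deg C, received compound in DMSO plus dopamine at EC20 (50 nM final) for 90 min at 37 deg C. Beta-arrestin recruitment was read as luminescence after 1 h with detection reagent at ambient temperature.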
D2 ag-2 = D2 dopamine receptor (human) agonism; HEK293 T-REx D2 cells, calcium flux agonist mode; 340,000 compounds, 0.53% hits; AID 485358; activation, % at 2 µM; P14416;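 active = activation over 3 SD above normal in the single-dose calcium agonist read, cut at about 30% in these data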
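Agonism scored from kinetic calcium signal (1 read/sec, 180 s) following compound pin transfer, after a 10 s baseline. Cells: HEK293 Trex line expressing inducible D2 receptor coupled to calcium, dye-loaded after overnight culture at 30 C.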
Numbers stand for hits. A selection: hits, their analogues and other compounds. The true share with any hit is near 2.4%.

CCCc1cc(=O)oc2c3c(ccc12)OCN(Cc1ccc(OC)cc1)C3 was read as D2 PAM-1 inactive and D2 ag-2 inactive.
`Cc1ccc(CSCCNC(=O)CSCc2ccc([N+](=O)[O-])cc2)cc1` gave D2 ag-1 inactive, D2 PAM-1 inactive, D2 antag 31.7, D2 PAM-2 inactive and D2 ag-2 inactive.
`O=C(Nc1cccc(Cl)c1)C1CCCN(c2nn3cc(-c4ccc(F)cc4)nc3s2)C1` (stereo unspecified) gave D2 PAM-1 inactive and D2 ag-2 inactive.
O=C(Nc1cccc(C(F)(F)F)c1)c1cnn(-c2cccc(F)c2)c1C1CCNCC1 was read as D2 PAM-1 inactive and D2 ag-2 inactive.
Cn1c(=O)[nH]c(=O)c2c1nc(N1CCOCC1)n2CCSc1nnnn1-c1ccccc1 was read as D2 ag-1 inactive, D2 PAM-1 inactive, D2 antag 36.6, D2 PAM-2 inactive and D2 ag-2 inactive.
For CC(=O)N1c2ccc(S(=O)(=O)N(C)C3CCCCC3)cc2CC1C (stereo unspecified) the results were D2 ag-1 inactive, D2 PAM-1 30, D2 antag inactive, D2 PAM-2 inactive and D2 ag-2 inactive.
`CCOc1ccccc1C(=O)NC(C)c1ccc2c(c1)OCO2` (stereo unspecified) gave D2 ag-1 inactive, D2 PAM-1 inactive, D2 antag 40, D2 PAM-2 inactive and D2 ag-2 inactive.
`CCCCCCc1cc2cc(-c3nnc(-c4ccccc4O)o3)c(=O)oc2cc1O` gave D2 ag-1 inactive, D2 PAM-1 inactive, D2 antag inactive, D2 PAM-2 inactive and D2 ag-2 39.
Screening COc1ccc(NC(=O)CCC(=O)Nc2ccc3nc(N4CCOCC4)cc(C)c3c2)c(OC)c1 returned D2 ag-1 inactive, D2 PAM-1 inactive, D2 antag inactive, D2 PAM-2 inactive and D2 ag-2 inactive.
COC(=O)c1cc(C(=O)OC)cc(-n2c(C)cc(C(=O)COC(=O)CNS(=O)(=O)c3ccc(C)cc3)c2C)c1 was read as D2 ag-1 inactive, D2 PAM-1 inactive, D2 antag 59.5, D2 PAM-2 inactive and D2 ag-2 inactive.
Screening CC1CCCN(CCOCCOc2ccc(Br)cc2Cl)C1 (stereo unspecified) returned D2 ag-1 inactive, D2 PAM-1 inactive, D2 antag 51.6, D2 PAM-2 inactive and D2 ag-2 inactive.
Screening Cn1cc(C(=O)NCc2ccc(Cl)cc2)c(=O)c2cc(S(=O)(=O)N3CCCCCC3)ccc21 returned D2 PAM-1 inactive and D2 ag-2 inactive.
For Cc1cccc(CSCCNC(=O)CSCc2ccc([N+](=O)[O-])cc2)c1 the results were D2 ag-1 inactive, D2 PAM-1 inactive, D2 antag inactive, D2 PAM-2 inactive and D2 ag-2 inactive.
Screening O=C(Cn1cnc2c(nnn2-c2ccccc2)c1=O)NCc1ccco1 returned D2 ag-1 inactive, D2 PAM-1 inactive, D2 antag 40, D2 PAM-2 inactive and D2 ag-2 inactive.
For CC(=O)NNC(=O)CN1C(=O)/C(=C/c2ccccc2)SC1=S the results were D2 ag-1 inactive, D2 PAM-1 inactive, D2 antag 74, D2 PAM-2 inactive and D2 ag-2 inactive.
Cn1c(=O)[nH]c2cc(-c3noc(-c4ccc(F)cc4)n3)ccc21 was read as D2 PAM-1 inactive.
Screening CC1=C(C(=O)Nc2ccccc2)C(c2ccncc2)n2nc(SCc3ccccc3F)nc2N1 (stereo unspecified) returned D2 ag-2 inactive.
COc1ccc(-n2ncc(C(=O)N3CCN(c4ncccn4)CC3)c2C2CCN(C(=O)OC(C)(C)C)CC2)cc1 was read as D2 PAM-1 inactive and D2 ag-2 inactive.
For COc1ccc(NC(=O)c2ccc(-c3ccccc3C(F)(F)F)o2)cc1 the results were D2 ag-1 inactive, D2 PAM-1 inactive, D2 antag 49, D2 PAM-2 inactive and D2 ag-2 inactive.
For COc1ccc(OC)c(NC(=O)c2ccc(OCC(=O)N3CCOCC3)c(OC)c2)c1 the results were D2 ag-1 inactive, D2 PAM-1 inactive, D2 antag inactive, D2 PAM-2 inactive and D2 ag-2 inactive.
`CSc1ccccc1NC(=O)Nc1ccc(Cl)cc1` gave D2 ag-1 inactive, D2 PAM-1 inactive, D2 antag 31, D2 PAM-2 inactive and D2 ag-2 inactive.
O=C(NC1CC(=O)N(c2cccc(F)c2)C1)C(c1ccccc1)c1ccccc1 (stereo unspecified) was read as D2 PAM-1 inactive and D2 ag-2 inactive.
For O=C(NCC(c1cccs1)S(=O)(=O)c1cccs1)c1ccc(Cl)cc1 (stereo unspecified) the results were D2 ag-2 inactive.
For O=C(CN1CCc2cc3c(cc2C1)OCCCO3)Nc1c(F)cccc1F the results were D2 ag-1 inactive, D2 PAM-1 inactive, D2 antag 41.5, D2 PAM-2 inactive and D2 ag-2 inactive.
For CCc1ccc(CN(C)CC(=O)Nc2sccc2C#N)cc1 the results were D2 ag-1 inactive, D2 PAM-1 inactive, D2 antag 63.9, D2 PAM-2 inactive and D2 ag-2 inactive.
Cc1ccc2c(c1)C1CN(C)CCC1N2Sc1ccccc1[N+](=O)[O-] (stereo unspecified) was read as D2 ag-1 inactive, D2 PAM-1 inactive, D2 antag 43, D2 PAM-2 inactive and D2 ag-2 inactive.
For COc1cc(NC(=O)c2ccc3c(SCC(=O)O)c4c(nc3c2)CCC4)cc(OC)c1OC the results were D2 ag-1 inactive, D2 PAM-1 inactive, D2 antag 36, D2 PAM-2 inactive and D2 ag-2 inactive.
For CCCCN(CC)C(=O)CSc1nc2n[nH]c(C)c2c(=N)n1-c1ccc(CC)cc1 the results were D2 PAM-1 inactive and D2 ag-2 inactive.
For COc1ccccc1C/C(N)=N/OC(=O)c1ccc(C)c([N+](=O)[O-])c1 the results were D2 ag-1 inconclusive, D2 PAM-1 inactive and D2 PAM-2 145.
For CCOC(=O)C1CCN(C/C=C/c2ccccc2)CC1 the results were D2 ag-1 inactive, D2 PAM-1 inactive, D2 antag inactive, D2 PAM-2 inactive and D2 ag-2 inactive.
For Cc1ccc(-n2nc(C(=O)N(C)Cc3ccccc3)c3c4ccccc4n(C)c3c2=O)cc1 the results were D2 PAM-1 inactive and D2 ag-2 inactive.
`OC(COc1ccc2c(c1)OCO2)CN1CCc2ccccc2C1` (stereo unspecified) gave D2 ag-1 inactive, D2 PAM-1 inactive, D2 antag 42, D2 PAM-2 inactive and D2 ag-2 inactive.

Screening results as filed in PubChem BioAssay.
